The campaign covered roughly 330,000 compounds. About 5,800 (1.8%) were called active. Cut-off read from the data, not from the text of the source: active = inhibition mostly above about 38% (no sharp cut-off); inactive = mostly below about 40%. What follows is part of a selection rich in actives, with near analogues and random picks from the rest.

Chain of Orexin/Hypocretin receptor type 1 (Homo sapiens) (O43613 whole entry, looked up): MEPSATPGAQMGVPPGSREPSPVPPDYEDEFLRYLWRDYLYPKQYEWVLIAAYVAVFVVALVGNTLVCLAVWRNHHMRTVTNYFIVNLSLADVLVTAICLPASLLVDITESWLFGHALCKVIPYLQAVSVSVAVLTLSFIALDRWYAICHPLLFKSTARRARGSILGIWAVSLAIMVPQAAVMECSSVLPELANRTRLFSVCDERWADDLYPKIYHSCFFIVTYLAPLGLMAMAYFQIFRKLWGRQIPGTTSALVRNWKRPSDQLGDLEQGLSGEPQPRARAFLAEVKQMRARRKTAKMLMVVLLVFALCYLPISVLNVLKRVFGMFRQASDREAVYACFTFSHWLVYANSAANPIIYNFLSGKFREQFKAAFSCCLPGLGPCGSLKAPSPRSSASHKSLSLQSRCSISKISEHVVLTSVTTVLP

The test addresses Orexin/Hypocretin receptor type 1 (Homo sapiens) (UniProt O43613). The experiment in a line: antagonists of human orexin 1 receptor (OX1R) (AID 485270).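 Note: 0% = agonist challenge alone and 100% = reference antagonist.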 To be noted: OX1R-expressing cells, FRET antagonist read-out; at 6.6 µM; stronger effect = higher value.
For `CC[C@]1(C(=O)OC)[C@H]2C(=O)N(C)C(=O)[C@H]2[C@H]2CN(C)C(=NCc3ccccc3)N21`, the inhibition is 2.73% (inactive).
Then `O=C(NCc1ccc2c(c1)OCO2)c1c(-c2ccsc2)sc2ccccc12`, with 35.8% (inactive); and `CN1CCN(C(=O)c2ccc(-c3ccc(Br)cc3)o2)CC1`, with 8.86% (inactive); and `CC(=O)Nc1ccc(NC(=S)NC(=O)c2ccc([N+](=O)[O-])c(C)c2)cc1`, with 4.21% (inactive).
Then `CCC(CO)Oc1cc(NC(=O)c2cccc(F)c2)c2ncn(C(C)C)c2c1` (centres undefined), with 10.7% (inactive); and `CSCCC(NC(=O)c1ccc(=O)n(C)n1)c1nc2ccccc2[nH]1` (centres undefined), with 12.2% (inactive).
Then `COc1ccc(C(CNC(=O)c2cccc(NS(=O)(=O)c3ccc(C)c(F)c3)c2)N2CCCC2)cc1` (centres undefined), with 6.44% (inactive).
Turning to `Cc1ccc(NC(=O)CN(C)CC(=O)Nc2cccc(F)c2)cc1[N+](=O)[O-]`, the inhibition is 30% (inactive).
Then `COc1ccc(CCC(=O)N2CCN(S(=O)(=O)c3ccc(OC)cc3)CC2)cc1`, with 3.59% (inactive); and `CCOc1ccccc1NC(=O)c1cccnc1`, with 13% (inactive).
Then `COc1ccc(CC(=O)N[C@@H](CCSC)c2nc3ccccc3[nH]2)cc1`, with 33.1% (inactive).
In the case of `CCN1CCN(c2c(Cl)cccc2NC(=O)c2ccc(Br)o2)CC1` it was 14.6% (inactive); in that of `O=[n+]1c2c(n([O-])c3cc(Br)ccc31)CCC2`, 66% (active).
As for `Cc1noc(C)c1C(=O)OC(C)C(=O)Nc1ccc2c(c1)OCO2` (centres undefined), the inhibition was 6.68% (inactive).
In the case of `COc1ccc(-n2c(C)cc(C(=O)COC(=O)c3cc(OC)c(OC)cc3NC(=O)c3cccs3)c2C)cc1` it was 1.91% (inactive); in that of `COc1ccc(CCn2c(NCCCN3CCOCC3)nc3c2c(=O)[nH]c(=O)n3C)cc1`, 101% (active).
Then `Cc1ccc(NC(=O)Cn2cnc3c(OCc4ccccc4)ncnc32)cc1C`, with 6.27% (inactive); and `CCCCC[C@@H]1C=C(C(=O)O)[C@H](c2ccc(C#N)cc2)N1S(=O)(=O)c1ccc(C)cc1`, with 10.8% (inactive); and `C=CC(COCc1ccccc1)N(CC(=O)OC)S(=O)(=O)c1cc(Br)ccc1OC` (centres undefined), with 20.4% (inactive).
Then `Cc1cc(NC(=O)CSc2nnc(-c3ccco3)n2N)no1`, with 9.57% (inactive); and `C=CCSc1nnc2c(n1)-c1cccc3cccc-2c13`, with 56.6% (active); and `COc1ccc(CCNC(=O)Cn2c(=O)n(CC3CCCO3)c(=O)c3ccccc32)cc1OC` (centres undefined), with 7.5% (inactive).
Consider `COc1cc(OC)cc(C(=O)NNC(=O)Cc2cccs2)c1`, for which the inhibition is 1.69% (inactive).
In the case of `O=C(Nc1ccccc1)O/N=C1\CCCCC1c1ccc([N+](=O)[O-])cc1[N+](=O)[O-]` (centres undefined) it was 28.9% (inactive); in that of `COc1ccc(-n2c(C)cc(C(=O)CSc3nnc(-c4cccs4)o3)c2C)cc1`, 39.4% (active); in that of `COc1ccc(Br)cc1CN(C)C(=O)C1CC(=O)N(C2CCCC2)C1` (centres undefined), 8.23% (inactive).
Then `Cc1ccc(OCc2cc(C(=O)N(C)CCc3ccccc3)no2)cc1C`, with 27.7% (inactive).
In the case of `O=C1COc2ccc(C(=O)COC(=O)CCOc3ccccc3)cc2N1` it was 4.75% (inactive); in that of `O=C(N/N=C/c1ccc2c(c1)OCO2)C(=O)N1CCCC1`, 15% (inactive).
Regarding `COc1ccc2c(CC(=O)NNC(=O)c3ccccc3F)coc2c1`, the inhibition was 7.98% (inactive).
Then `CC(=O)NC(Cc1c[nH]c2ccccc12)C(=O)O` (centres undefined), with 11.3% (inactive); and `CN(C)C(=O)CCc1ccc2c3c([nH]c2c1)[C@]1(C)[C@@H](C(=O)N2CCOCC2)C[C@H](CC(=O)NCCc2ccccn2)C(=O)N1CC3`, with 8.14% (inactive).
As for `COc1cc(OC)cc(C(=O)N[C@H](C(=O)NNC(=O)c2ccc(Br)cc2)C(C)C)c1`, the inhibition is 6.01% (inactive).
Then `COc1ccccc1N1CCN(C(=O)c2cc3c(-c4ccc(Cl)cc4)nn(C)c3s2)CC1`, with 2.56% (inactive); and `C=CCC[C@H](Cc1ccc(F)cc1)C(=O)OC[C@@H](NC(=O)[C@@H](CC=C)CC(=O)N[C@H](CO)Cc1ccccc1)C(C)(C)C`, with -2.5% (inactive).
Then `COc1ccc(CNC(=O)C2CCN(C(=O)c3ccco3)CC2)cc1`, with 14.6% (inactive); and `Cc1ccc(S(=O)(=O)N2[C@@H](c3cccc(Cl)c3)C(C(=O)O)=CC[C@H]2c2ccc(Cl)c(Cl)c2)cc1`, with 81.4% (active); and `CCC(CO)Oc1cc(NC(=O)c2cccc3ccccc23)c2ncn(C(C)C)c2c1` (centres undefined), with 12.5% (inactive).
Then `Cc1ccsc1C(=O)OCC(=O)NCCc1ccccc1`, with 1.76% (inactive); and `C=CC[C@@H](Cc1ccc(F)cc1)C(=O)OC[C@H]1CCCN1C(=O)[C@H](CC=C)CC(=O)N(CCO)Cc1ccccc1`, with 5.09% (inactive); and `CCc1noc(C)c1C(=O)Nc1nc2ccc(OC)cc2s1`, with 25.1% (inactive).
Consider `O=C(OCC(=O)N1CCCCCC1)c1ccc(Cl)nc1`, for which the inhibition was 9.15% (inactive).
In the case of `Cc1c(NC(=O)C(C)OC(=O)c2ccccc2O)c(=O)n(-c2ccccc2)n1C` (centres undefined) it was 5.32% (inactive).
For the molecule `O=C(O[C@H]1[C@H](Cc2ccccc2)NS(=O)(=O)[C@H]2C[C@@H]3C=C[C@]12O3)c1ccc([N+](=O)[O-])cc1`, the inhibition is 15.9% (inactive).
Then `Cc1ccc(S(=O)(=O)N2CCCC(C(=O)N3CCN(C)CC3)C2)cc1` (centres undefined), with 16.7% (inactive); and `COc1ccccc1N(CCOc1ccccc1)S(=O)(=O)c1ccccc1`, with 26.3% (inactive).
Then `O=C(COC(=O)c1ccncc1)Nc1ccc2c(c1)OCO2`, with 9.22% (inactive).
In the case of `Cc1ccc(NC(=S)N2CCCC(c3ccccc3)=N2)cc1` it was 14.4% (inactive).
`CN1CCN(/N=C/c2ccc(C#N)cc2)CC1`: the inhibition was 37.9% (inactive).
Then `CN(CC(=O)O)C(=O)c1ccccc1`, with 11.7% (inactive); and `COc1cccc(/C=N/Nc2cc(C)nc(-c3ccccc3O)n2)c1O`, with 107% (active); and `COCCNC(=S)N/N=C/c1c(C)[nH]c2ccccc12`, with 9.28% (inactive).
In the case of `CC(C)(C)OC(=O)C[C@@H]1C/C=C\C[C@H](CC(=O)N[C@@H](CO)Cc2ccccc2)C(=O)N[C@H](Cc2ccccc2)COC1=O` it was 4% (inactive).
Take `COc1ccc2[nH]c(=O)c(CN(CC3CCCO3)C(=O)Nc3ccccc3)cc2c1` (centres undefined): the inhibition is 5.34% (inactive).
On to `COc1ccc(-c2csc3nc(-c4ccccc4F)oc(=O)c23)cc1OC`, for which the inhibition is 46.9% (active).
In the case of `CN(C(=O)c1cccc(NC(=O)Cc2ccc([N+](=O)[O-])cc2)c1)C1CCC1` it was 2.95% (inactive); in that of `COCC(C)n1c(SCC(=O)NC2CCCCC2C)nc2ccccc2c1=O` (centres undefined), 39.7% (active); in that of `Cc1n[nH]c(=O)c2c(NC(=O)CSc3ccccc3F)oc(C)c12`, 15.6% (inactive).
In the case of `CCOC(=O)CSC1=N/C(=C/c2ccc(-n3cncn3)cc2)C(=O)N1C(C)=O` it was 64.5% (active); in that of `COc1cc(/C=C/C(=O)Nc2ccc(OC)c(S(=O)(=O)N3CCOCC3)c2)ccc1OCC#N`, 6.14% (inactive).
In the case of `Cc1nc2ccccc2n1CC(O)c1ccccc1` (centres undefined), the inhibition is 17.1% (inactive).
For the molecule `COc1ccccc1NC(=O)CN(c1ccccc1OC)S(=O)(=O)c1ccccc1`, the inhibition is 75.8% (active).
In the case of `CC(C)(C)NC(=O)CN(C(=O)c1ccc(Cl)nc1)c1cccc2ccccc12` it was 9.37% (inactive); in that of `C[C@]12CC[C@H](O)CC1=CCC1C2CC[C@@]2(C)C1CC[C@@H]2NC(=O)CCC(=O)O` (some centres undefined), 4.74% (inactive); in that of `CCCCCCSc1ccc(-c2nc3ccc(Cl)cn3c2NCc2ccccc2)cc1`, 12.3% (inactive).
Then `CC(C)OC(=O)c1c(NC(=O)c2ccco2)sc2c1CCCC2`, with 12.4% (inactive); and `NC(=S)N/N=C/c1ccc([N+](=O)[O-])cc1`, with 50.9% (active); and `CCN(C[C@H]1N[C@@](CC)(C(=O)OC)[C@H]2C(=O)N(C)C(=O)[C@@H]12)C(=O)Nc1ccc(F)cc1`, with -4.34% (inactive).
In the case of `COc1ccc(-c2c(C)cc3oc(=O)cc(-c4ccccc4)c3c2C)cc1C=O`, the inhibition is 4.68% (inactive).
In the case of `COc1ccc(CCOC2OC(CO)C(OC(=O)/C=C/c3ccc(O)c(OC)c3)C(O[C@H]3O[C@@H](C)[C@H](O)[C@@H](O)[C@H]3O)C2O)cc1O` (some centres undefined) it was 3.08% (inactive).
In the case of `CC(=O)N/N=C/c1cc2c(cc1[N+](=O)[O-])OCO2`, the inhibition is 98.3% (active).
Then `COc1ccc(S(=O)(=O)N2CCOCC2)cc1NC(=O)CSc1nnc(NC2CC2)s1`, with 5.24% (inactive); and `CC(=O)c1ccc(NC(=O)Nc2ccc([N+](=O)[O-])cc2C)cc1`, with 26% (inactive); and `Nc1ccc2nc3c(=O)[nH]c(=S)[nH]c3nc2c1`, with 93.8% (active).
With `COc1ccc2nc3n(c(=O)c2c1)-c1cc(C)ccc1C(=O)NC3Cc1ccc(O)cc1` (centres undefined), the inhibition was 4.12% (inactive).
Regarding `Cc1c(C(=O)Nc2cccc(S(=O)(=O)N3CCOCC3)c2)oc2ccccc12`, the inhibition is 24.2% (inactive).
In the case of `CN(CCC1CCOCC1)Cc1cn[nH]c1-c1ccc(-c2ccccc2)cc1` it was 7.23% (inactive).
Turning to `CC(C#N)OC(=O)c1cccnc1SCC(=O)Nc1ccc2c(c1)OCO2` (centres undefined), the inhibition is 8.21% (inactive).
In the case of `COc1ccccc1NS(=O)(=O)c1ccc(C)c(C(=O)NNC(=O)c2csc(N3CCOCC3)n2)c1` it was 2.72% (inactive); in that of `O=S(=O)([N-]c1nc2ccccc2nc1-[n+]1ccc(Cc2ccccc2)cc1)c1ccc(Br)s1`, 20.8% (inactive).
As for `Fc1ccccc1-c1cc2cc3c(cc2cn1)OCO3`, the inhibition is 66% (active).
In the case of `O=C(COC(=O)/C=C/c1ccc(Br)o1)Nc1cccc(S(=O)(=O)N2CCOCC2)c1` it was 4.21% (inactive); in that of `O=C(Nc1cccc(Br)c1)c1ccc2snnc2c1`, 28.6% (inactive); in that of `CCN(C(=O)COC(=O)c1sccc1C)c1c(N)n(Cc2ccccc2)c(=O)[nH]c1=O`, 21.4% (inactive).
Regarding `O=C(Nc1cccnc1Cl)c1cc(-c2cccc(Cl)c2)on1`, the inhibition was 11.7% (inactive).
In the case of `O=C(Oc1ccc(Br)cc1C(=S)N1CCOCC1)c1cccc([N+](=O)[O-])c1`, the inhibition was 18.1% (inactive).
Then `COc1ccc(C(=O)OCc2cc(=O)n3ccsc3n2)cc1F`, with 3.7% (inactive).
Consider `CC(C)CC1(C)NC(=O)N(CC(=O)Nc2ccc3c(c2)OCCO3)C1=O` (centres undefined), for which the inhibition is 5.05% (inactive).
Then `CN=C1C=C/C(=N/N=c2\ccn(O)cc2C)C=C1C`, with 58.6% (active).

A word on the inhibition: it is the relative decrease from the control value, in per cent.

The values are drawn from PubChem BioAssay AID485270 (The Scripps Research Institute Molecular Screening Center, 2010).
